# Laboratory results published in PubChem BioAssay AID760 (NMMLSC, 2007).
# In all, about 190,000 compounds went through this assay and about 360 (0.19%) were called active. Roughly 2% stayed inconclusive and do not appear here. The sample holds actives, similar compounds and a random draw of the others, so the mix is not that of the screen. Unmarked numbers belong to inactive results.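 How the source made its calls: active means GTP binding activity at least 20 points away from 100%, either lowered or raised; inconclusive means signal likely due to the compound's own green fluorescence; inactive means the rest.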
# Molecular target: Ras-related protein Rab-2A (Canis lupus familiaris) (UniProt P61105)
# Experiment: modulators of GTP binding to Rab2A wildtype, primary screen, biochemical, dog, bead-based flow cytometry, multiplex (AID 760);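 further: 0% = beads with excess unlabeled GTP and 100% = no-compound control corrected for plate trend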
# Settings: GST-Rab2 wt beads, Bodipy-GTP binding, at 10 µM
row,SMILES,GTP binding activity
1,C=CCC(C(=O)c1ccccc1)[N+](C)(C)CC=C (stereo not drawn),96%
2,COc1ccc(C(=O)OCC(=O)NCC2CCCO2)cc1[N+](=O)[O-] (stereo not drawn),93%
3,COc1ccc(-c2nn(-c3ccccc3)cc2CN2CCCO2)c(F)c1,100%
4,COc1ccc(NC(=S)NCCN2CCC(C)CC2)cc1,100%
5,COc1cc(/C=N/Nc2ccc(C)cc2)cc(Br)c1O,94%
6,CN(C)CC(C)(C)CNC(=O)c1cc(Br)cc(Br)c1O,95%
7,Cc1nc(N2CCOCC2)sc1C(=O)NN,100%
8,CN1C(=O)/C(=C/C=C2\SCCN2C)OC1=S,98%
9,Fc1ccccc1Cc1ccc(Cl)nn1,96%
10,CSc1ccc(CNCCN2CCOCC2)cc1,96%
11,COc1c(F)c(F)c(C(=O)O)c(Nc2ccccc2C)c1F,97%
12,COc1ccc(CC(=O)NCc2nnc(SCC(=O)Nc3ncc(C)s3)n2C)cc1,98%
13,COc1ccc(CCNC(=O)CCn2c(=O)c3ccccc3n(CC(=O)NCC3CCCO3)c2=O)cc1OC (stereo not drawn),96%
14,O=C(/C=C/c1ccc(N2CCOCC2)cc1)c1ccccc1,97%
15,CCCCOc1ccc(N(CC(=O)NC(C)C)C(=O)CCC(=O)Nc2ccccn2)cc1,97%
16,O=C(N/C(=C\c1ccc(F)cc1)C(=O)N1CCCCCC1)c1ccccc1,98%
17,O=C(/C=C\c1cn(-c2ccccc2)nc1-c1cccs1)N1CCOCC1,104%
18,COc1ccc(CCNC(=O)COC(=O)Cc2cc(OC)c(OC)c(OC)c2)cc1,96%
19,COc1ccc(OC)c(-c2csc(NC(=O)C3=NNC(=O)CC3)n2)c1,96%
20,Cc1ccc(-c2nn(-c3cccc(F)c3)cc2CNCCc2ccncc2)o1,101%
21,CCCCC(NC(=O)c1cccc(Br)c1)C(=O)O (stereo not drawn),93%

row,SMILES,GTP binding activity
1,N=C1C(c2nc3ccccc3[nH]2)=C(O)CN1NC(=O)c1c[nH]c2ccccc12,96%
2,CC(C)=CCN1CCN(Cc2ccc(Oc3ncccn3)cc2)CC1CCO (stereo not drawn),100%
3,CCCOC1CCCN(Cc2cn(C)nc2-c2ccccc2F)C1 (stereo not drawn),96%
4,NC(=O)COC(=O)c1sc2cc(F)ccc2c1Cl,94%
5,Cc1ccccc1CC1(CO)CCCN(Cc2ccc3c(c2)OCCO3)C1 (stereo not drawn),99%
6,COC(=O)c1cc2n(n1)CCCNC2=O,100%
7,Cc1cc(C)n(-c2nc(C(F)(F)F)nc3ccccc23)n1,96%
8,Cc1ccc(S(=O)(=O)N2CCOCC2)cc1NC(=O)CSc1nnc(N)s1,98%
9,COc1ccc(OC)c(-n2c(=S)[nH]c3cc(C(=O)N4CCCCC4)ccc3c2=O)c1,100%
10,C=CCN(CC=C)S(=O)(=O)c1ccc(C(=O)Nc2nc3c(s2)CCc2ccccc2-3)cc1,39% (active)
11,COc1cccc(CN(C)CC(=O)Nc2sc3c(c2C#N)CCC3)c1,92%
12,Cc1ccc(CSCC(N)C(=O)O)cc1 (stereo not drawn),97%
13,O=C(Cc1ccccc1)N1CCN(S(=O)(=O)c2ccc([N+](=O)[O-])cc2)CC1,98%
14,CSCC(=O)N1CCCC(C(=O)c2cc(F)ccc2F)C1 (stereo not drawn),97%
15,Cc1cc(C2=NNC(=Nc3ccc(S(=O)(=O)N4CCOCC4)cc3)SC2)c(C)n1CC1CCCO1 (stereo not drawn),101%
16,Cc1nc(N2CCCCC2)sc1C=O,105%
17,Cc1ccc(Nc2c(F)c(F)c(F)c(F)c2C(=O)O)c(C)c1,131% [activator] (active)
18,O=C(COC(=O)CNC(=O)c1ccccc1F)NCC(F)(F)F,101%
19,Cc1ccc(N(C(=O)c2ccc(S(=O)(=O)N(C)C)cc2)C2C=CS(=O)(=O)C2)cc1 (stereo not drawn),99%
20,CCCOCC(O)CC(CC)C(=O)NNC(=S)Nc1ccccc1 (stereo not drawn),100%
21,CC(C)NC(=O)NC(=O)CSc1nnc(-c2ccccc2F)n1N,97%

row,SMILES,GTP binding activity
1,COc1ccc(S(=O)(=O)NCC2CCCN(C(=O)c3occc3C)C2)cc1 (stereo not drawn),97%
2,Cc1ccccc1NCC(=O)N/N=C\c1ccc([N+](=O)[O-])s1,98%
3,COc1ccc(NC(=O)c2cc3nc(-c4ccccc4)cc(C)n3n2)cc1OC,84%
4,CCOC(=O)c1ccc(Nc2cc(C)nc3nc(C)nn23)cc1,98%
5,CSc1ncccc1C(=O)NC1CCCCCC1,99%
6,COc1cc(CN(C)Cc2nc3cc(C(F)(F)F)ccc3c(=O)[nH]2)ccc1OC(F)F,94%
7,CS/C(=C\[N+](=O)[O-])Nc1ccc(C)cc1,100%
8,CCN(CC)S(=O)(=O)c1ccc(N2CCCC2)c(NS(=O)(=O)c2cccs2)c1,94%
9,COc1ccc(C/C(N)=N/OC(=O)c2ccco2)cc1OC,101%
10,CC(C)CCC(C)NC(=O)c1ccc2nccnc2c1 (stereo not drawn),97%
11,CN(C)CCCn1c(SCCN2C(=O)c3ccccc3C2=O)nc2ccccc2c1=O,95%
12,CSc1nsc(SC)c1NC(=O)OC1CCCCC1,31% (active)
13,Cc1cc(CNCc2c(C(=O)N(C)Cc3ccccc3)nc3ccccn23)nn1C,101%
14,O=C(Nc1ccc(F)cc1)C1CCN(C(=O)c2ccc([N+](=O)[O-])cc2)CC1,97%
15,CCNC(=O)COC(=O)/C=C/c1c(C)nn(Cc2cccc(OC)c2)c1Cl,95%
16,O=C(CCn1c(=O)[nH]c2ccccc2c1=O)NCCCN1CCN(c2cccc(Cl)c2)CC1,101%
17,S=C(NCc1ccc2c(c1)OCO2)NCc1ccco1,101%
18,O=S(=O)(Nc1cc(S(=O)(=O)N2CCOCC2)ccc1N1CCCC1)c1cccs1,98%
19,Cc1ccc(C2=NN(C(=O)COc3ncnc4ccccc34)C(c3ccco3)C2)cc1 (stereo not drawn),93%
20,O=C(NNC(=S)NC(=O)c1cn(-c2ccccc2)nc1-c1ccccc1)c1ccncc1,90%
21,CCOC(=O)c1ccc(N/C(=N/S(=O)(=O)c2ccccc2)c2ccccc2)cc1,95%
